Reference: publication PMC12864922, “TDP-43 directly inhibits mRNA accumulation in neurites through modulation of mRNA stability”
In all, about 9,900 sequences were measured (“r (bound/input frequency ratio)”: median about 0.7, highest 2% from about 6.5 on). Only a selection was taken, and the highest values are over-represented in it overall.

B1: ENSMUSG00000042529.414|Kcnj12 (ssRNA)
RNA: GGGAGUUCUACAGUCCGACGAUCGCUUCGAUAUCCGCAUGCUAGUGUGUGUGUGUGUGUGUGUGUGUGUGUGUGUGUGUGUGUGUGUGUGAACAUGUGUGAGGGUGUGGAGGUCCCAGGGUGUGUGUAUGUGAAUGUCAGUGGCUUGGGUGCUGUGUGGAGAGAGAGAGAGAGAGAGAGAGAGAGAGAGAGAGAGAGAGAGAGAGAGAGCUGCACAGGAUGAAGCAGCUGCCCUGAGCCCAUCUGGUGCUGUGCACCUGGUCCUUGUCCAGCCGAGGGCCUGGGGGCAGAAGAACACACCAUACUCUUGCGGUCGCACUAGUGUGGAAUUCUCGGGUGUCAAGG
B2: ENSMUSG00000042529.391|Kcnj12 (ssRNA)
RNA: GGGAGUUCUACAGUCCGACGAUCGCUUCGAUAUCCGCAUGCUAAGACAUGAUCAGUCCGACUUGAGUCCCUGCCCUGCCCUGGUUAUGCAGGCUGUACGACGCAGUGUGCAUCAGUCUGAGGAGUCUGGUGGUAAGUAAGCCUCUGCAGCAGACCCUGUCGGAGGCCAUGGGGGCGUGUGUGUGUGUGUGUGUGUGUGUGUGUGUGUGUGUGUGUGUGUGUGUGUGUGAACAUGUGUGAGGGUGUGGAGGUCCCAGGGUGUGUGUAUGUGAAUGUCAGUGGCUUGGGUGCUGUGUGGAGAGAGCUCUUGCGGUCGCACUAGUGUGGAAUUCUCGGGUGUCAAGG
B3: ENSMUSG00000042529.396|Kcnj12 (ssRNA)
RNA: GGGAGUUCUACAGUCCGACGAUCGCUUCGAUAUCCGCAUGCUACCUGCCCUGGUUAUGCAGGCUGUACGACGCAGUGUGCAUCAGUCUGAGGAGUCUGGUGGUAAGUAAGCCUCUGCAGCAGACCCUGUCGGAGGCCAUGGGGGCGUGUGUGUGUGUGUGUGUGUGUGUGUGUGUGUGUGUGUGUGUGUGUGUGUGUGAACAUGUGUGAGGGUGUGGAGGUCCCAGGGUGUGUGUAUGUGAAUGUCAGUGGCUUGGGUGCUGUGUGGAGAGAGAGAGAGAGAGAGAGAGAGAGAGAGAGAGAGCUCUUGCGGUCGCACUAGUGUGGAAUUCUCGGGUGUCAAGG
B4: ENSMUSG00000042529.413|Kcnj12 (ssRNA)
RNA: GGGAGUUCUACAGUCCGACGAUCGCUUCGAUAUCCGCAUGCUAGUGUGUGUGUGUGUGUGUGUGUGUGUGUGUGUGUGUGUGUGUGUGUGUGUGUGAACAUGUGUGAGGGUGUGGAGGUCCCAGGGUGUGUGUAUGUGAAUGUCAGUGGCUUGGGUGCUGUGUGGAGAGAGAGAGAGAGAGAGAGAGAGAGAGAGAGAGAGAGAGAGAGAGAGAGCUGCACAGGAUGAAGCAGCUGCCCUGAGCCCAUCUGGUGCUGUGCACCUGGUCCUUGUCCAGCCGAGGGCCUGGGGGCAGAAGAACACCUCUUGCGGUCGCACUAGUGUGGAAUUCUCGGGUGUCAAGG
B5: ENSMUSG00000042529.389|Kcnj12 (ssRNA)
RNA: GGGAGUUCUACAGUCCGACGAUCGCUUCGAUAUCCGCAUGCUAGAUGCUGGCCACAGACAUGAUCAGUCCGACUUGAGUCCCUGCCCUGCCCUGGUUAUGCAGGCUGUACGACGCAGUGUGCAUCAGUCUGAGGAGUCUGGUGGUAAGUAAGCCUCUGCAGCAGACCCUGUCGGAGGCCAUGGGGGCGUGUGUGUGUGUGUGUGUGUGUGUGUGUGUGUGUGUGUGUGUGUGUGUGUGUGAACAUGUGUGAGGGUGUGGAGGUCCCAGGGUGUGUGUAUGUGAAUGUCAGUGGCUUGGGUGCUCUCUUGCGGUCGCACUAGUGUGGAAUUCUCGGGUGUCAAGG
B6: ENSMUSG00000043670.183|Diras1 (ssRNA)
RNA: GGGAGUUCUACAGUCCGACGAUCGCUUCGAUAUCCGCAUGCUAGACAGAAUCUGAGCCUCUUUGCUGGUCAUGUGUACUCUGGAGACUGUCCCCCAUGUCUGCCCUGAGUUACGGAGCCCCUGUGGUAUCUGCGAGACUGUCCAGGAGACUUGAGUGGCUCCUGGGCCUGUGUCCCACCCAGAUGAGGGUGACUUAGAAUUCUGUGUUUAUGUGCCUGUGUGUGUGGAUGGGUGUGUGUCUGUCUUGGGAUGGGGUGUUCUUGCACCACUUUGUGUUCUUAGUGAGACCACAGUGUAAGUGGCCUCUUGCGGUCGCACUAGUGUGGAAUUCUCGGGUGUCAAGG
B7: ENSMUSG00000042529.394|Kcnj12 (ssRNA)
RNA: GGGAGUUCUACAGUCCGACGAUCGCUUCGAUAUCCGCAUGCUAUUGAGUCCCUGCCCUGCCCUGGUUAUGCAGGCUGUACGACGCAGUGUGCAUCAGUCUGAGGAGUCUGGUGGUAAGUAAGCCUCUGCAGCAGACCCUGUCGGAGGCCAUGGGGGCGUGUGUGUGUGUGUGUGUGUGUGUGUGUGUGUGUGUGUGUGUGUGUGUGUGUGAACAUGUGUGAGGGUGUGGAGGUCCCAGGGUGUGUGUAUGUGAAUGUCAGUGGCUUGGGUGCUGUGUGGAGAGAGAGAGAGAGAGAGAGAGAGCUCUUGCGGUCGCACUAGUGUGGAAUUCUCGGGUGUCAAGG

target: TDP-43 (Homo sapiens, UniProt Q13148 1-414); assay: RNA Bind-n-Seq with designed 260-mer pool; 25 mM Tris-HCl, 150 mM KCl, 3 mM MgCl2, BSA (printed 500 mg/mL), 20 units/mL SUPERase IN; pH not stated; 500 nM RNA pool, 1 h, 4 C; TDP-43 5, 50, 500 nM; high values mean tight binding; details: protein: recombinant; tags: SBP (GST cleaved off with PreScission; pGEX-GST-SBP)
Sequence (Q13148 whole entry): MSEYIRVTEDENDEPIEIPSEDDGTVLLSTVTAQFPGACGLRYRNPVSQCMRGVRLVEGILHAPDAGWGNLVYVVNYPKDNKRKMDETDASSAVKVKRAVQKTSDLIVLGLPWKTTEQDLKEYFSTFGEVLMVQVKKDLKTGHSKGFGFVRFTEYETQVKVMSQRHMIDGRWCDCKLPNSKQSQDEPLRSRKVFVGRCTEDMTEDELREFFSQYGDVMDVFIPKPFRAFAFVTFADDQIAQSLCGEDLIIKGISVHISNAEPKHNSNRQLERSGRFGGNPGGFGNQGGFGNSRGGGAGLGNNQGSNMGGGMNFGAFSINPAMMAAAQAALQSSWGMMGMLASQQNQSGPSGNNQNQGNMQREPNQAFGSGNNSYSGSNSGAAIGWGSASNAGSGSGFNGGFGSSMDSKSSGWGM
How it was run: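 Streptavidin beads captured recombinant SBP-tagged TDP-43 at 5, 50 or 500 nM, and the beads were incubated for 1 h at 4 °C with 500 nM of an in vitro-transcribed pool of 260-nt 3′ UTR oligos in 25 mM Tris-HCl, 150 mM KCl, 3 mM MgCl2, BSA and SUPERase IN. After washing, bound RNA was eluted with biotin, reverse transcribed, PCR-amplified and sequenced. Binding is reported as R, the mapped-read-normalized abundance of each oligo in the bound sample divided by its abundance in the input. Two independent protein batches served as duplicates.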

| Binder | binding signal |
| --- | --- |
| B1 | 5.01 R (bound/input frequency ratio) |
| B2 | 10.1 R (bound/input frequency ratio) |
| B3 | 7.9 R (bound/input frequency ratio) |
| B4 | 4.88 R (bound/input frequency ratio) |
| B5 | 7.39 R (bound/input frequency ratio) |
| B6 | 5.8 R (bound/input frequency ratio) |
| B7 | 5.55 R (bound/input frequency ratio) |
